Assay outcomes as filed in PubChem.
Most compounds without a hit are left out; they make up all but 22% or so of the library.
Measles CPE = protection of cells from measles virus; AID 841; Measles virus-infected cells, CPE protection, absorbance; protection (pct of control), % at 4 µM; 140,000 tested, 1.5% active; in the data active means protection mostly above about 24%, no sharp cut-off; inactive means mostly below about 26%
CYP2C9 activ = CYP2C9 (human) activation | P11712 | recombinant CYP2C9, luciferin-H conversion, luminescence; stronger effect = higher value; factor 1 = untreated enzyme, 0 = blocked | activation factor at 5 µM | 96,000 tested, 1.4% active | AID 1024;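 active means activation factor of 2 or more for CYP2C9 at a 5 µM dose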;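 further: 0 = sulfaphenazole-blocked wells and 1 = vehicle-only wells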
Target sequence (P11712 whole entry, looked up): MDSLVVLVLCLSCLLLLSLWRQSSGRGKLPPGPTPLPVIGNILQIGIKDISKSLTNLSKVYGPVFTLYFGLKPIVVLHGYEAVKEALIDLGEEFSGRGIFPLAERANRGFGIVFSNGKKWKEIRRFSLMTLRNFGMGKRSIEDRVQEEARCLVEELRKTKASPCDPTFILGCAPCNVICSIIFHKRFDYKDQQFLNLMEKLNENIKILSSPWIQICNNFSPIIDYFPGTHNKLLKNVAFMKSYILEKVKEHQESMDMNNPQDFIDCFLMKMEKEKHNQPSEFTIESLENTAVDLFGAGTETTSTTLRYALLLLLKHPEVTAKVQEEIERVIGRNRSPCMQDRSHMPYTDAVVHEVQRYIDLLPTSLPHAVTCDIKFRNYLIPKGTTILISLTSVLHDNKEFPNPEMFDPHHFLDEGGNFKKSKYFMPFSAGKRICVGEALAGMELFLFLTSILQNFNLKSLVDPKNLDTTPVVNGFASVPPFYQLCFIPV
CYP2C9 inh = blocks human cytochrome P450 2C9. 96,000 tested, 20% active. AID 777. inhibition, % at 5 µM. CYP2C9 Supersomes, luciferin-H conversion, luminescence. P11712;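 active means blocking of liver enzyme CYP2C9 beyond about 50% at 5 µM, limit read from the data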
CYP2C19 act = cytochrome P450 2C19 (human) activation; recombinant CYP2C19, luciferin-H EGE luminescence; stronger effect = higher value; 0 = fully inhibited enzyme, 1 = untreated enzyme; activation factor at 5 µM; 96,000 tested, under 10 active; AID 1025;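 active means activation factor of at least 2 at 5 µM in the primary screen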;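 further: 0 = wells with 2.5 mM tranylcypromine and 1 = vehicle-only wells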
CYP2C19 inh = inhibitors of human CYP2C19 | CYP2C19 Supersomes, luciferin-H EGE luminescence, 30 min | inhibition, % at 5 µM | 96,000 tested, 21% active;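 active means CYP2C19 inhibition above a set limit at 5 µM in the primary screen, cut at about 50% in these data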;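 further: plate controls were negative control wells for no effect and 2.5 mM tranylcypromine positive control for full effect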
Starred values were filed as active, the others as inactive; nt = not tested or not shown.

SMILES	Measles CPE	CYP2C9 activ	CYP2C9 inh	CYP2C19 act	CYP2C19 inh
CCOC(=O)c1cnc2ccc(C)cc2c1Nc1ccc(N2CCOCC2)cc1	7	0.2	81*	0.2	78*
COC(=O)c1cc2c(=O)n3cccc(C)c3nc2n(Cc2cccnc2)c1=N	nt	0.8	16	1	0
O=C(CSc1nnc(-c2ccccc2)o1)c1nnc(-c2ccccc2)o1	16	0.3	74*	0.9	9
CCNc1nc(NC(C)C)nc(Oc2ccc(OCCOc3ccc(C)cc3)nn2)n1	3	0.7	28	0.6	40
O=c1c2[nH]c3ccccc3c2ncn1CCCn1ccnc1	nt	0.3	72*	0.7	30
COc1cc(/C=N/NC(=O)CSCc2ccc([N+](=O)[O-])cc2)cc(OC)c1OC	11	0.4	57*	0.6	45
c1ccc2sc(SN3CCOCC3)nc2c1	10	0.8	18	0.2	82*
COc1ccc(C(=O)N2CCN(c3ccc(C)c(C)c3)CC2)cc1OC	18	1.2	-17	0.7	34
COC(=O)C(C)Sc1nc2c(c(=O)n1-c1ccccc1)SCC2 (centres undefined)	4	0.3	69*	0.1	89*
O=C(OCCN1C(=O)c2ccccc2C1=O)c1cccs1	17	0.7	28	0.5	46
CC12CCC(C(=O)NCc3ccc(Cl)cc3)(OC1=O)C2(C)C (centres undefined)	9	0.5	46	0.2	84*
O=c1c2ccccc2nc(CSc2ncnc3nc[nH]c23)n1-c1cccc(C(F)(F)F)c1	27*	0.9	6	1.1	-13
COc1ccccc1N=c1sc2ccccc2n1C	8	0.6	42	0.2	77*
COC(=O)C1=C(C)NC2=C(C(=O)C(C(=O)OC)C(c3ccc(OC)cc3)C2)C1c1ccccn1 (centres undefined)	2	1	5	0.9	5
COc1ccc(CCC(=O)N2CC(C)OC(C)C2)cc1 (centres undefined)	35	0.9	10	0.7	28
Cc1ccc(C(=O)COC(=O)CNC(=O)COc2ccccc2C)cc1C	16	2.4*	-144	0.9	12
O=C(CC1COc2ccccc2O1)NC1CCCCC1 (centres undefined)	5	1.9	-91	0.6	44
CC(C)NC(=O)c1onc(CSc2ccccc2)c1C(=O)O	4	0.7	33	0.9	8
Cc1ccc(C(=O)CNc2ccccc2C)cc1	15	nt	nt	nt	nt
COc1cc2oc3ccccc3c2cc1N(CC(=O)N1CCCCC1)S(=O)(=O)c1ccc(C)cc1	22	0.6	38	1	1
O=C(CN1C(=O)c2ccccc2C1=O)NNC1=NS(=O)(=O)c2ccccc21	18	nt	nt	nt	nt
Clc1ccc(OCc2nnc3n2N=C(c2ccc4c(c2)OCCO4)CS3)c(Cl)c1	10	0	97*	0.3	74*
CCN(CC)CCOC(=O)c1ccc(NC(=O)C(C)NC(=O)C23CC4CC(CC(C4)C2)C3)cc1 (centres undefined)	21	nt	nt	nt	nt
CCOc1ccccc1NC(=O)c1ccc(Cl)c(NC(=O)CC(c2ccccc2)c2ccccc2)c1	4	0.2	80*	0.5	51*
COc1cc(/C=N/NC(=O)c2[nH]nc3c2CCc2ccccc2-3)ccc1O	8	nt	nt	nt	nt
SMILES	Measles CPE	CYP2C9 activ	CYP2C9 inh	CYP2C19 act	CYP2C19 inh
Cc1nc2ccccn2c1/C(O)=C1\C(=O)C(=O)N(CCN(C)C)C1c1cccnc1 (centres undefined)	3	1	-3	1	-4
Cc1ccc(CS/C(Nc2ccccc2C)=C(\C#N)C(=O)NCc2ccco2)c(C)c1	7	0.6	42	0.5	51*
O=C(COc1cccc2c1CCN(Cc1ccc(Br)cc1)C2=O)NCc1ccco1	11	nt	nt	nt	nt
CC(=O)NS(=O)(=O)c1ccc(NC(=O)c2ccc3c(c2)C(=O)N(CCC(C)C)C3=O)cc1	20	nt	nt	nt	nt
COc1ccc(-n2c(Cc3cccn3C)nnc2SCC(=O)NCc2ccc(F)cc2)cc1	33	0.6	40	0.1	89*
Cc1oc(-c2ccccc2Cl)nc1CSCC(=O)NC1CCCC1	9	0.6	35	0.9	13
O=C(NCc1ccc(Cl)cc1)c1noc2c1CCCCC2	21	0.6	44	0.8	20
O=C(Nc1ccccc1)c1ccc(NCCN2CCOCC2)c(S(=O)(=O)N2CCOCC2)c1	8	0.9	6	0.9	8
CCN(CC)S(=O)(=O)c1ccc(F)c(C(=O)NCCC(C)C)c1	14	nt	nt	nt	nt
O=C(NC1CC2CCC(C1)N2Cc1nnnn1Cc1ccco1)NC12CC3CC(CC(C3)C1)C2 (centres undefined)	25	0.5	54*	0.3	71*
CCn1nc(CC(=O)Nc2nnc(CC(=O)N3CCOCC3)s2)c2ccccc2c1=O	28*	0.9	14	1	3
CCc1nnc(NS(=O)(=O)c2ccc(NC(=O)/C=C/c3ccc(OC)cc3OC)cc2)s1	21	nt	nt	nt	nt
CC(=O)Nc1ccc(NC(=O)C(C)OC(=O)CN(C)S(=O)(=O)c2ccc(Cl)cc2)cc1 (centres undefined)	23	0.4	60*	0.2	75*
CCC(=O)N1CN(S(=O)(=O)c2ccc(C)cc2)CC1C (centres undefined)	7	0.9	13	0.5	53*
CCCCc1ccc(N=N/C(C(=O)Nc2cc(OC)c(NC(C)=O)cc2OC)=C(/C)O)cc1	14	nt	nt	nt	nt
C=CCn1c(SCc2nc3ccccc3nc2C)nnc1-c1ccoc1C	1	1.4	-39	0	95*
Cc1ccc(S(=O)(=O)N(C)c2ccc(C(=O)N3CCCCC3)cc2)cc1	13	0.3	74*	0.4	55*
O=[N+]([O-])c1cc(C(F)(F)F)ccc1NCCc1c[nH]c2ccccc12	27	nt	nt	nt	nt
CCCC(=O)Nc1ccc(C(=O)Nc2cccc(OC)c2)cc1	2	nt	nt	nt	nt
Cc1cc(NCCCn2ccnc2)n2nc(-c3ccc(F)cc3)cc2n1	4	0	98*	0	97*
O=C(Cc1ccccc1)N1CCCC(c2nc(-c3ccc(S(=O)(=O)N4CCCC4)cc3)no2)C1 (centres undefined)	5	0.3	73*	0.6	38
O=C(c1cccc(F)c1)N1CCc2ccccc2C1	21	0.9	9	0.3	70*
O=C(c1sc2cccc(F)c2c1Cl)N1CCN(c2ncccn2)CC1	17	nt	nt	nt	nt
CCc1ccc(NC(=O)CSc2nnc(Cc3cccn3C)n2-c2ccc(OC)cc2)cc1	1	0.1	85*	0.5	52*
CCOC(=O)c1[nH]c2cc(OC)c(OC)cc2c1N	5	0.8	18	0.3	72*
C=CCC(C#Cc1ccc(C)cc1)N(CC)CC (centres undefined)	16	1	3	0.9	13
CCc1nnc(NC(=O)CCC(=O)N2CCN(c3ccccn3)CC2)s1	9	1.1	-9	1	0
Cc1cccc(NC(=S)N(C)C2(c3ccccc3Cl)CCCCC2=O)c1 (centres undefined)	1	0.3	68*	0	97*
CCOC(=O)c1c(-c2ccccc2)csc1/N=C/C1C(=O)CCCC1=O	53*	nt	nt	nt	nt
N#CCN1CCN(CCC(=O)Nc2ccc(OCc3ccccc3)cc2)CC1	15	0.9	6	0.9	8
